In all, about 18,000 sequences were measured (“TetR repression strength (sort-seq, GFP reporter)”: median about 0.23, highest 2% from about 0.68 on). Only a selection was taken, and the highest values are over-represented in it overall.
molecular target: TetR (class B, Tn10) (UniProt P04483); assay: TetR repression strength (sort-seq, GFP reporter) (relative to tetO2 = 1); higher = stronger repression; conditions: E. coli
How it was run: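 Repression strength was calculated by subtracting the read-weighted mean bin from the top bin index plus one and dividing by the unaltered operator's value. The plasmid library was low-copy in E. coli SIG10-MAX, with eight randomized operator positions between a constitutive promoter and sfGFP and constitutive TetR. Cultures grew 5 h at 37 °C in LB containing 50 µg/mL chloramphenicol before 10^6 cells were sorted by FACS into 13 fluorescence bins, each sequenced on Illumina. Three independent transformations were averaged for members having ≥30 reads in all replicates and a CV ≤0.5.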

Sequence of TetR (class B, Tn10) (P04483 whole entry): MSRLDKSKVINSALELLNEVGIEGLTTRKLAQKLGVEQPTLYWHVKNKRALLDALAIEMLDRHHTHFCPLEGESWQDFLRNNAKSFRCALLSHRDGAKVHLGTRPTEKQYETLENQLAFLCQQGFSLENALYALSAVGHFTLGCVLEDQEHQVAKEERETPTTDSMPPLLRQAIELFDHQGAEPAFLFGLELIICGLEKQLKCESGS

Sequence	TetR repression strength
TCCCCTGGAGTAGGCGAGA	0.0907
TCCCAATCAGTTTAAGAGA	0.368
TCCCTACCAGTGATAGAGA	0.94
TCCCAGCTAGTGAACGAGA	0.379
TCCCGGACAGTCATCGAGA	0.216
TCCCTAGCAGTGATAGAGA	0.858
TCCCAGCGAGTACGTGAGA	0.134
TCCCAAATAGTCGTGGAGA	0.415
TCCCTTTCAGTATGGGAGA	0.422
TCCCTAGCAGTCTTCGAGA	0.495
TCCCATTCAGTTATAGAGA	0.596
TCCCGCGTAGTCCGCGAGA	0.172
TCCCGTGGAGTTTCTGAGA	0.0476
TCCCATCTAGTCCGTGAGA	0.174
TCCCTGACAGTAGTAGAGA	0.541
TCCCATCGAGTCGGTGAGA	0.179
TCCCCGGCAGTCGCAGAGA	0.207
TCCCAAGTAGTGGGGGAGA	0.133
TCCCGTAGAGTATACGAGA	0.126
TCCCGATCAGTGCAGGAGA	0.299
TCCCTATGAGTGACCGAGA	0.604
TCCCGAGGAGTACGAGAGA	0.222
TCCCTTCCAGTTCTGGAGA	1.04
TCCCCATCAGTTCCTGAGA	0.721
TCCCATCTAGTGAGTGAGA	0.316
TCCCTTGCAGTACATGAGA	0.298

Sequence	TetR repression strength
TCCCTTTCAGTAGGGGAGA	0.194
TCCCTTCTAGTTGTTGAGA	0.216
TCCCTATCAGTGAGAGAGA	0.948
TCCCATTCAGTATCGGAGA	0.159
TCCCGACGAGTAGCAGAGA	0.486
TCCCGACAAGTGCAGGAGA	0.684
TCCCTGATAGTTTGAGAGA	0.382
TCCCCAGCAGTGAGTGAGA	0.167
TCCCATCTAGTTGGCGAGA	0.829
TCCCTCGTAGTGTTTGAGA	0.362
TCCCGTCAAGTACGCGAGA	0.196
TCCCAGCAAGTCATGGAGA	0.401
TCCCAGGGAGTAGTTGAGA	0.0889
TCCCAGTTAGTAATTGAGA	0.0467
TCCCGCGAAGTTGCTGAGA	1.1
TCCCTGTAAGTTGATGAGA	0.236
TCCCCGAAAGTACAGGAGA	0.259
TCCCTGAGAGTGCTGGAGA	0.564
TCCCGAGTAGTGGAGGAGA	0.155
TCCCGAGCAGTGAAAGAGA	0.755
TCCCGAGTAGTCACTGAGA	0.231
TCCCGGCGAGTCGTTGAGA	0.801
TCCCCCATAGTCGGCGAGA	0.134
TCCCTCTCAGTAATAGAGA	0.686
TCCCGGCTAGTACGGGAGA	0.244
TCCCCACTAGTAAATGAGA	0.726

Sequence	TetR repression strength
TCCCACGAAGTAATAGAGA	0.379
TCCCGAAGAGTCTTAGAGA	0.279
TCCCGCGTAGTTAATGAGA	0.421
TCCCGGGTAGTTACTGAGA	0.123
TCCCTGTCAGTGATTGAGA	0.592
TCCCGGTGAGTTGTCGAGA	0.355
TCCCTCGTAGTTCGTGAGA	0.105
TCCCTATCAGTGGTGGAGA	0.402
TCCCCGTTAGTTAAGGAGA	0.149
TCCCCGCCAGTCCAGGAGA	0.104
TCCCGTGGAGTGCACGAGA	0.315
TCCCGGATAGTACTAGAGA	0.291
TCCCAACGAGTTGTGGAGA	0.189
TCCCTTGTAGTCGGGGAGA	0.938
TCCCTTTCAGTAGCGGAGA	0.798
TCCCAGCAAGTGGGTGAGA	0.699
TCCCTATCAGTGAGGGAGA	0.5
TCCCTAGTAGTGATAGAGA	0.533
TCCCGGAGAGTCCTTGAGA	0.295
TCCCGACTAGTAACTGAGA	0.613
TCCCCTGTAGTTGTCGAGA	0.123
TCCCCAGGAGTATCGGAGA	0
TCCCCTGCAGTTGGAGAGA	0.159
TCCCTGCTAGTGATCGAGA	0.745
TCCCCTATAGTACAGGAGA	0.792
TCCCGTACAGTGGGGGAGA	0.145

Sequence	TetR repression strength
TCCCGGGCAGTCTGAGAGA	0.179
TCCCCCATAGTGCCAGAGA	0.453
TCCCCATTAGTGGAGGAGA	0.275
TCCCGTCCAGTGCTTGAGA	0.915
TCCCGTTCAGTGAACGAGA	0.617
TCCCAGGGAGTAGCGGAGA	0.159
TCCCTCGTAGTCTAAGAGA	0.142
TCCCTATCAGTGAACGAGA	0.862
TCCCGAGGAGTTATAGAGA	0.326
TCCCTATCAGTGACGGAGA	0.472
TCCCAGTCAGTCGGGGAGA	0.776
TCCCTCGAAGTGATCGAGA	0.343
TCCCGGGAAGTCCTCGAGA	0.985
TCCCGATCAGTAGACGAGA	0.237
TCCCTGCGAGTATTTGAGA	0.391
TCCCCCATAGTCAGGGAGA	0.312
TCCCGGAAAGTGACCGAGA	0.203
TCCCGGGCAGTGGGGGAGA	0.347
TCCCCACCAGTCAATGAGA	0.315
TCCCGATGAGTATGTGAGA	0.366
TCCCGAGCAGTGCAGGAGA	0.226
TCCCTGAAAGTCTGCGAGA	0.134
TCCCAGTCAGTTCAGGAGA	0.096
TCCCCTCTAGTGGCCGAGA	0.17

From a collection of fitness landscapes (doi:10.1038/s41467-024-54723-y)
